Data on 33 molecules can be found in PubChem BioAssay.

For assay [1], the target named is Mitogen-activated protein kinase 7 (Homo sapiens) (UniProt Q13164). The experiment in a line: Gal4-ERK5 driven luciferase induction – cell-based, HTS, primary screen (AID 1508626;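 active = luciferase signal above three times the same-plate solvent-only control wells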;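 also: luciferase driven by Gal4-ERK5 fusion binding five Gal4 sites before minimal TATA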). To be noted: HeLa Gal4-ERK5 transactivation, 18 h, at 5 µM, stronger effect = higher value.
Assay [2] can be described thus: galactose survival enhancers in mitochondrial complex I cybrids – cell-based, galactose medium, ATP luminescence, primary screen (AID 1645843;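 active = z-score of at least 1.8 in each of two replicates, scored against plate mean and spread of sample wells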;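 also: positive z means more ATP and so rescue of galactose-driven cybrid death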). To be noted: complex I mutant cybrid cells, 72 h, stronger effect = higher value.
The nature of assay [3]: growth inhibition, single agents and combos, LFS_MB_1R, cell-based, cisplatin or BGB combos, synergistic combos for chromothripsis tumors (AID 1671452).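 Also: cells exposed for 96 hours before readout.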 To be noted: LFS_MB_1R medulloblastoma cells, stronger effect = higher value.
Assay [4] is described as follows: growth inhibition, single agents and combos, CRL2098, cell-based, BGB or cisplatin IC20 combos, synergistic combos for chromothripsis tumors (AID 1671454).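 Also: cells exposed for 96 h before readout; 0% = vehicle DMSO and 100% = killing by high DMSO.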 Conditions: CRL2098 osteosarcoma cells, drug combinations, stronger effect = higher value.
The nature of assay [5]: growth inhibition, single agents and combos, HD-MB03, cell-based, BGB or cisplatin IC20 combos, synergistic combos for chromothripsis tumors (AID 1671455; in the data active = inhibition above about 83%;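 also: 0% = vehicle DMSO and 100% = high DMSO as cytotoxic control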). To be noted: HD-MB03 medulloblastoma cells, stronger effect = higher value.
Assay [6] can be described thus: growth inhibition, single agents and combos, UWB1.289, cell-based, BGB or cisplatin combos, synergistic combos for chromothripsis tumors (AID 1671456).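 Also: cells exposed to compound for four days; 0% = vehicle DMSO and 100% = killing by high DMSO.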 Conditions: UWB1.289 ovarian carcinoma cells, stronger effect = higher value.
Assay [7] can be described thus: growth inhibition, single agents and combos, LFS_MB_2R, cell-based, cisplatin combos, synergistic combos for chromothripsis tumors (AID 1671457).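 Also: cells exposed to compound for four days before readout.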 Conditions: LFS_MB_2R medulloblastoma cells, stronger effect = higher value.
Assay [8] can be described thus: UWB1.289_BRCA1 ovarian cancer growth, cell-based, BGB or cisplatin combinations (AID 1671459). To be noted: UWB1.289 BRCA1 ovarian carcinoma, drug combinations, stronger effect = higher value.
Assay [9] is described as follows: drug combination toxicity in non-malignant astrocytes – cell-based, BGB or cisplatin IC20 combos, cytotoxicity control for chromothriptic childhood tumor combination screen (AID 1671460).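 Also: cells exposed to compounds for 96 hours before viability readout; 0% = vehicle and 100% = killing control.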 To be noted: Human astrocytes, viability inhibition, drug combinations, at 0.5 µM, stronger effect = higher value.
Assay [10] is described as follows: BT084 cell growth, single and combined drugs, ICGC_MB145, cisplatin and BGB IC40 combos (AID 1671461).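 Also: cells exposed to drugs for 96 hours; 0% = vehicle DMSO and 100% = high DMSO full killing control.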 Conditions: BT084 medulloblastoma cells, drug combinations, stronger effect = higher value.
Assay [11] in a line: RCMB18 cell growth, single agent and combined, cisplatin and BGB IC40 combos (AID 1671462).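 Also: cells exposed to compound for four days.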 To be noted: RCMB18 medulloblastoma cells, stronger effect = higher value.
Assay [12] can be described thus: CRL1545 cell growth, single agent and combined, cisplatin and BGB IC20 combos (AID 1671464).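 Also: cells exposed to compound for 96 hours before readout; 0% = vehicle DMSO and 100% = high DMSO killing control.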 Conditions: CRL1545 osteosarcoma cells, stronger effect = higher value.
Assay [13] concerns the target ATP-dependent translocase ABCB1 (Homo sapiens) (UniProt P08183). Nature of the assay: P-glycoprotein substrate transport blockade – cell-based (AID 377; in the data active = fluorescence slope change above about 50%). Conditions: MDR1-expressing cells, fluorescent substrate accumulation slope; stronger effect = higher value; concentration not given here.
The mark [14] stands for this setting: measured here: combination with BGB IC40, at 0.05 µM.
Where [15] appears, read: measured here: combination with cisplatin, at 0.5 µM.
Setting [16] is: measured here: combination with cisplatin, at 5 µM.
[17] abbreviates: measured here: combination with BGB at IC20, at 0.5 µM.
Where [18] appears, read: measured here: combination with cisplatin at IC20, at 0.5 µM.
[19] abbreviates: measured here: combo with BGB at IC20, at 0.5 µM.
[20] abbreviates: measured here: combo with cisplatin at IC20, at 0.5 µM.
The mark [21] stands for this setting: measured here: inhibition with BGB combination, at 0.05 µM.
Setting [22] is: measured here: inhibition with cisplatin combination, at 0.05 µM.
Setting [23] is: BGB combination, concentration series, at 5 µM.
Where [24] appears, read: cisplatin combination, concentration series, at 5 µM.
Setting [25] is: measured here: combo with BGB IC20.
[26] abbreviates: measured here: combo with cisplatin IC20.
Setting [27] is: cisplatin combination, at 0.5 µM.
The mark [28] stands for this setting: measured here: BGB IC40 combination 0.05 uM, at 0.05 µM.
Where [29] appears, read: measured here: BGB IC40 combination, at 0.05 µM.
[30] abbreviates: measured here: with BGB IC20 combination, at 0.5 µM.
Where [31] appears, read: measured here: with cisplatin IC20 combination, at 0.5 µM.

Where “and” joins values, the source holds several entries; their conditions need not be identical. Identical values can stand only once. Inconclusive results are not listed. Calls of active or inactive are those of the source. Rule as the data show it, unless noted: active = inhibition above about 80%; inactive = the rest.

Usually inhibition stands for the relative decrease from the control value, in per cent.

ATP-dependent translocase ABCB1 (Homo sapiens), sequence (P08183 whole entry, looked up): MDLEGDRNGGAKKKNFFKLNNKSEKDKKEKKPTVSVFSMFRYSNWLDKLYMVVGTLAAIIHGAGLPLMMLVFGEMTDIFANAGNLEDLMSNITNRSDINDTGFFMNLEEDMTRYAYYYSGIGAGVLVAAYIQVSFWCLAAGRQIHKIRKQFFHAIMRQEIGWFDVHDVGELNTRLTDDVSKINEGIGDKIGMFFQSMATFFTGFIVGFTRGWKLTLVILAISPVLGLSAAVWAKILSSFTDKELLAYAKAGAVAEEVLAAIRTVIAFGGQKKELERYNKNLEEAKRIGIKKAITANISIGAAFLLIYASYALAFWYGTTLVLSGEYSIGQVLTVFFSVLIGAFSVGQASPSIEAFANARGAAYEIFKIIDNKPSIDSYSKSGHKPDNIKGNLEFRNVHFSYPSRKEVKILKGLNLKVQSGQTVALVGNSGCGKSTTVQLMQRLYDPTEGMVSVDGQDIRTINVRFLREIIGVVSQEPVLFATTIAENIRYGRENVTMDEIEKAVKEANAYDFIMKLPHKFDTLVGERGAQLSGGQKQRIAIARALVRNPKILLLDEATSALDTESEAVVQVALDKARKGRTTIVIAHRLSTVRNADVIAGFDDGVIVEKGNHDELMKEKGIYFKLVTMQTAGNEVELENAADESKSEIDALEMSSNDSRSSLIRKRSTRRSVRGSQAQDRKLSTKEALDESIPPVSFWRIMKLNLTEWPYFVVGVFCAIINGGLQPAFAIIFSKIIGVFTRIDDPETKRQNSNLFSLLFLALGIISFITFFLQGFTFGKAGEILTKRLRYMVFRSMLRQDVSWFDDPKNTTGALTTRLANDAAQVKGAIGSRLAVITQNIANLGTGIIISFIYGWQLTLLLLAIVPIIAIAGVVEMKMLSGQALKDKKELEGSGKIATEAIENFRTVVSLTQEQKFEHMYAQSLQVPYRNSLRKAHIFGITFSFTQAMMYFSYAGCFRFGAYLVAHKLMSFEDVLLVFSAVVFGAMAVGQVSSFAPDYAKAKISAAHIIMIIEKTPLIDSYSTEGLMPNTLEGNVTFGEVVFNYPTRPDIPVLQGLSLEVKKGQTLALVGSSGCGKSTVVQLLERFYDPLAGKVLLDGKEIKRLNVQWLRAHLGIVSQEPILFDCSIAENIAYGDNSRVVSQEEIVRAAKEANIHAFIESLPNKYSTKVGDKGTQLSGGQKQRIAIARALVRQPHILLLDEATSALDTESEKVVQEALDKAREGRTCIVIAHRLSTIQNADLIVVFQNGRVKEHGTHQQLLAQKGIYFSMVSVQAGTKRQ
Mitogen-activated protein kinase 7 (Homo sapiens), sequence (Q13164 whole entry, looked up, the tested form may be a part): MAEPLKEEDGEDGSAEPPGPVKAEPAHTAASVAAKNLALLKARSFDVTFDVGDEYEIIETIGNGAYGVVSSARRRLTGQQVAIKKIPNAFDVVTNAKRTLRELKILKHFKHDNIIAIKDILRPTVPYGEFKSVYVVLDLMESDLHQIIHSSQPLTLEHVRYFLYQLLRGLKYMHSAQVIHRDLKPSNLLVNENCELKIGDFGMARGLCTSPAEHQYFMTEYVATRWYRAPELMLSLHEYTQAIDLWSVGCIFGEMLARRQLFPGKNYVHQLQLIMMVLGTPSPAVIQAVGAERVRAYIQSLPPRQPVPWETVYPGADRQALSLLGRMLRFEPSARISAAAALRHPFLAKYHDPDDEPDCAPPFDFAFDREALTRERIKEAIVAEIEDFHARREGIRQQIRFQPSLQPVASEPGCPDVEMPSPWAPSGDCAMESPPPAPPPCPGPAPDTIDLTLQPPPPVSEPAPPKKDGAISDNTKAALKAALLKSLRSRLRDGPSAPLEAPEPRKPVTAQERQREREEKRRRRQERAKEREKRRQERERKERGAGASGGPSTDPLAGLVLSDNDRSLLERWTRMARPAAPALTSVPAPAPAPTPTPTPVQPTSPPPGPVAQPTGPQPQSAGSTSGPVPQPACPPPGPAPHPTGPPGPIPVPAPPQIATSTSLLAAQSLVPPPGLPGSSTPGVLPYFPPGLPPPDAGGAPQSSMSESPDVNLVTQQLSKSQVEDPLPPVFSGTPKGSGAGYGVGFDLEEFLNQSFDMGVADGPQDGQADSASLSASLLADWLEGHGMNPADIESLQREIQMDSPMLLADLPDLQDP

`OC1(c2ccc(Cl)c(C(F)(F)F)c2)CCN(CCCC(c2ccc(F)cc2)c2ccc(F)cc2)CC1`: the luciferase signal in assay [1] was 60 AU (inactive).

With `CC1CC(OC(=O)c2ccccc2O)CC(C)(C)C1` (configuration not stated), in assay [1], the luciferase signal was 140 AU (inactive).

As to `CCCCOc1cc(C(=O)OCCN(CC)CC)ccc1N`, the z-score in assay [2] is 0.26 (inactive).

Turning to `Nc1ccc2cc3ccc(N)cc3nc2c1`, the z-score in [2] was -2.66 (inactive). The inhibition in [3] (at 0.5 µM) is -22.9% (inactive); in assay [3] (setting [14]) it was -30.9%; in assay [3] (setting [15]), -45.7%; in [3] (setting [16]) it was 99.1%; in [4] (at 0.5 µM), -33.9% (inactive); in assay [4] (setting [17]), -34.4%. Moreover, the inhibition in [4] (setting [18]) is -50.2%; in assay [5] (at 0.5 µM), -6.54% (inactive); in assay [5] (setting [19]), 19.2%; in assay [5] (setting [20]) it was -34.6%; in assay [6] (at 0.5 µM), -1.27% (inactive); in [6] (setting [21]), -20.6%. The inhibition in [6] (setting [22]) is -13.2%; in assay [7] (at 0.5 µM), -9.07% (inactive); in [7] (setting [15]) it was -2.23%; in assay [7] (setting [16]), 84.3%; in assay [8] (setting [23]), 100%; in assay [8] (at 0.5 µM), -1.03% (inactive). The inhibition in assay [8] (setting [24]) is 115%; in assay [9], -4.99% (inactive); in [9] (setting [25]), 0.031%; in assay [9] (setting [26]), -30.9%; in [10] (at 0.5 µM) it was -51.8% (inactive); in assay [10] (setting [27]), -55.3%. Further, the inhibition in [10] (cisplatin combination, at 5 µM) is 80.4%; in [10] (setting [28]), -6.84%; in assay [10] (single agent, at 5 µM), 89.8%; in [11] (at 0.5 µM), -8.62% (inactive); in assay [11] (cisplatin combo, at 5 µM) it was 83.1%; in [11] (setting [29]), 9.55%. The inhibition is -20.8% in assay [11] (setting [15]); 73.5% in [11] (single agent, at 5 µM); -34.4% (inactive) in [12] (at 0.5 µM); -17.3% in assay [12] (setting [30]); -43% in [12] (setting [31]); -52.5% in [12] (single agent, at 0.05 µM). Besides, in assay [12] (single agent, at 5 µM), the inhibition was 100%.

In the case of `O=C(CCCN1CCC(O)(c2ccc(Br)cc2)CC1)c1ccc(F)cc1`, the luciferase signal in assay [1] is 52 AU (inactive).

With `CCCCOC(=O)c1ccc(O)cc1`, in assay [1], the luciferase signal was 88 AU (inactive).

As to `CN(C(=O)C(Cl)Cl)c1ccc(OC(=O)c2ccco2)cc1`, the luciferase signal in assay [1] was 44 AU (inactive).

On to `O=C(Oc1ccccc1C(=O)O)c1ccccc1O`, for which the luciferase signal in assay [1] was 64 AU (inactive).

In the case of `O=c1cc[nH]c(=O)[nH]1`, the inhibition was -40% (inactive) in assay [3] (at 0.5 µM); -59% in assay [3] (setting [14]); -48% in assay [3] (setting [15]); -36.2% in [3] (setting [16]); -92.2% (inactive) in assay [4] (at 0.5 µM); -94.9% in assay [4] (setting [17]). In addition, the inhibition is -107% in assay [4] (setting [18]); -17.8% (inactive) in assay [5] (at 0.5 µM); -14.7% in assay [5] (setting [19]); -22.4% in assay [5] (setting [20]); -18% (inactive) in [6] (at 0.5 µM); -36% in assay [6] (setting [21]). Moreover, the inhibition is -27.8% in assay [6] (setting [22]); -17.4% (inactive) in assay [7] (at 0.5 µM); -11.9% in assay [7] (setting [15]); -19.1% in assay [7] (setting [16]); -12.9% in [8] (setting [23]); -25% (inactive) in [8] (at 0.5 µM). The inhibition in [8] (setting [24]) was -6.49%; in assay [9], -8.86% (inactive); in [9] (setting [25]), 4.39%; in assay [9] (setting [26]), -31.7%; in assay [10] (at 0.5 µM) it was -12.8% (inactive); in assay [10] (setting [27]), -14.2%. Besides, the inhibition is -53.2% in [10] (cisplatin combination, at 5 µM); -11.4% in assay [10] (setting [28]); -17.3% in [10] (single agent, at 5 µM); -17.6% (inactive) in assay [11] (at 0.5 µM); -19.1% in [11] (cisplatin combo, at 5 µM); -3.59% in assay [11] (setting [29]). The inhibition in assay [11] (setting [15]) was -29.1%; in [11] (single agent, at 5 µM) it was -18.8%; in assay [12] (at 0.5 µM), -72% (inactive); in [12] (setting [30]) it was -50.2%; in assay [12] (setting [31]), -82.8%; in assay [12] (single agent, at 0.05 µM), 4.62%. The inhibition in assay [12] (single agent, at 5 µM) was -35%.

With `Oc1c(I)cc(Cl)c2cccnc12`, the luciferase signal in [1] was 52 AU (inactive).

Turning to `CN1CCC(=C2c3ccccc3CCc3cccnc32)CC1`, the z-score in [2] is 0.04 (inactive).

Turning to `O=C(Oc1cccc2cccnc12)c1ccccc1`, the luciferase signal in assay [1] is 44 AU (inactive).

As for `CC[N+](CC)(CC(=O)Nc1c(C)cccc1C)Cc1ccccc1`, in assay [1], the luciferase signal was 36 AU (inactive).

For the molecule `Cc1ncc(CO)c(CO)c1O`, in [1], the luciferase signal was 160 AU (inactive).

As for `O=C(N/N=C/c1ccc([N+](=O)[O-])o1)c1ccc(O)cc1`, the fluorescence slope change in assay [13] was -24% (inactive).

On to `CCN(CC)CCc1nc(-c2ccccc2)no1`, for which, in [13], the fluorescence slope change is 14.4% (inactive).

For `CC1CCc2c(N3CCC(O)CC3)c(F)cc3c(=O)c(C(=O)O)cn1c23` (configuration not stated), the z-score in [2] is 1.2 (inactive).

For the molecule `CC(C(=O)O)c1ccc2c(c1)Cc1cccnc1O2` (configuration not stated), in assay [2], the z-score is 0.415 (inactive).

Take `CN1C(=O)OC(C)(C)C1=O`: the fluorescence slope change in assay [13] was 1.5% (inactive).

As for `CC(=O)CC(c1ccc([N+](=O)[O-])cc1)c1c(O)c2ccccc2oc1=O` (configuration not stated), in [13], the fluorescence slope change is 22.3% (inactive).

On to `CN(C(=O)CN(CCO)CC(=O)N(C)C(C)(C)Cc1ccccc1)C(C)(C)Cc1ccccc1`, for which, in assay [1], the luciferase signal is 32 AU (inactive).

As to `C[C@@H](O)[C@H]1C(=O)N2C(C(=O)O)=C(SCCN=CN)C[C@H]12`, the z-score in [2] is -0.195 (inactive) and 0.375 (inactive).

Regarding `CC(C)(C)C(=O)C(Oc1ccc(Cl)cc1)n1ccnc1` (configuration not stated), the z-score in assay [2] was -0.18 (inactive).

Consider `CCOc1nc2cccc(C(=O)O)c2n1Cc1ccc(-c2ccccc2-c2nn[nH]n2)cc1`, for which, in assay [2], the z-score was 0.64 (inactive).

Take `N=C(N)N1CCc2ccccc2C1`: in [2], the z-score is 0.125 (inactive).

Consider `COc1cc(C(=O)N2CCOCC2)cc(OC)c1OC`, for which the luciferase signal in assay [1] is 48 AU (inactive).

Take `CNCCc1ccccn1`: the fluorescence slope change in [13] was 28.1% (inactive). Moreover, in [1], the luciferase signal is 64 AU (inactive).

With `CCOc1ccc2nc(S(N)(=O)=O)sc2c1`, the luciferase signal in assay [1] was 40 AU (inactive).

As for `O=C(Nc1ccccc1)OCC(CN1CCCCC1)OC(=O)Nc1ccccc1` (configuration not stated), in assay [13], the fluorescence slope change is 147% (active).

`O=C(O)CN(CCN(CC(=O)O)CC(=O)O)CCN(CC(=O)O)CC(=O)O`: the z-score in assay [2] was 4.38 (active).

As for `Cc1cccc(C)c1NC(=O)CN1CCN(CCCC(c2ccc(F)cc2)c2ccc(F)cc2)CC1`, the fluorescence slope change in assay [13] is 64.3% (active).

Consider `CC(=O)N[C@@H](CC(C)C)C(=O)O`, for which the luciferase signal in [1] is 56 AU (inactive).

Turning to `CCCCCCC[N+](CC)(CC)CCCCc1ccc(Cl)cc1`, the fluorescence slope change in assay [13] is 178% (active).
